# Test system: XIP peptide (Xip251-270)
# Assay: small-molecule binders of XIP peptide, primary screen, biochemical, small-molecule microarray, fluorescence 635/667 nm, 0.5 µg/mL protein (AID 1183)
# Conditions: small-molecule microarray binding, fluorescence 635 nm; higher = more signal
row,Structure (SMILES),composite z-score
1,CN1C(=O)[C@@]2(CCC(=O)OC(C)(C)C)N=C(c3ccc(OCCCO)cc3)O[C@H]2c2ccccc21,0.576
2,COCC1=C2[C@@H](CCc3ccccc3)OB(O)C[C@@H]2n2c(=O)n(-c3ccccc3)c(=O)n2C1,0.835
3,CCCCC(=C=CC[C@H](O)c1ccccc1OCCO)C[C@H](O)COCc1ccccc1,-0.765
4,COCCOC(=O)N1C(=O)[C@@]2(c3cc(C#CCNC(N)=O)ccc31)[C@H](c1ccc(O)cc1)N1[C@H](c3ccccc3)[C@H](c3ccccc3)OC(=O)[C@H]1[C@@H]2C(=O)N1CCCCCCC1,0.561
5,CC(C)NC(=O)[C@@H]1c2ccccc2C(=O)N(CC23CC4CC(CC(C4)C2)C3)[C@H]1c1ccc(CO)cc1,0.661
6,CCCC[C@@H]1C[C@H]1[C@@H](NS(=O)(=O)c1cccc2cccnc12)c1ccc(-c2ccccc2)cc1,-0.239
7,CC(C)N1CC=CC23O[C@@H]4C=CCCOC(=O)C4[C@H]2C(=O)N(CCCCCCO)[C@@H]3C1=O (stereo partly specified),0.645
8,CC(C)=C1C(=O)C(c2ccccc2)=C2CN3C(=O)N(CCc4ccccc4)C(=O)[C@]3(Cc3ccc(F)cc3)[C@H]21,-0.27
9,CO[C@H]1O[C@H](CO)[C@@H](OC(=O)Nc2ccc(C#N)cc2)[C@H](OC(=O)c2cc3ccccc3[nH]2)[C@H]1OC(=O)c1cc2ccccc2[nH]1,0.875
10,[N-]=[N+]=NCc1ccccc1[C@@H]1OC(c2ccc(OCCCO)cc2)=N[C@]1(Cc1ccccc1)C(=O)N1CCOCC1,0.841
11,CC(C)c1ccc(NN2C(C(O)c3ccc4c(c3)OCO4)C=CC3C(=O)N(c4ccccc4)C(=O)C32)cc1 (stereo unspecified),0.665

# Source: PubChem BioAssay
